Laboratory results reported in PubChem BioAssay (Tox21).
Records with an inconclusive call do not appear. Entries that show only a call come without a potency. The source holds several records for some structures; these can differ, active in one and inactive in another. Calls of active or inactive are those of the source. Unless noted, calls come from the whole dose curve.

Tests used:
[1] = Nuclear factor erythroid 2-related factor 2/antioxidant responsive element (Nrf2/ARE) small molecule agonists: qHTS cell viability counter screen in human keratinocytes (AID 1919968; active = well fitted cell-killing curve with a large enough effect in the repeat runs; note: nearly all actives have a fitted effect of over 55% in size; note: potency is the fitted concentration of half-maximal effect)
Outline: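 After a 5 h attachment period, ARE-reporter keratinocytes were dosed with compounds in DMSO and then cultured 23 h at 37 C. Cell viability came from CellTiter-Fluor signal read after a further 1 h.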

[2] = Nuclear factor erythroid 2-related factor 2/antioxidant responsive element (Nrf2/ARE) small molecule agonists: luciferase reporter gene qHTS assay in human keratinocytes (AID 1919969); note: nearly all actives have a fitted effect of over 35% in size; note: potency is the fitted concentration of half-maximal effect
[3] = target: Gonadotropin-releasing hormone receptor (Homo sapiens) (UniProt P30968); assay: Human gonadotropin-releasing hormone receptor (GnRHR) small molecule agonists, calcium flux assay in GnRHR-HEK293 cells (AID 1920063); note: nearly all actives have a fitted effect of over 35% in size
Chain of Gonadotropin-releasing hormone receptor (Homo sapiens) (P30968 whole entry, looked up): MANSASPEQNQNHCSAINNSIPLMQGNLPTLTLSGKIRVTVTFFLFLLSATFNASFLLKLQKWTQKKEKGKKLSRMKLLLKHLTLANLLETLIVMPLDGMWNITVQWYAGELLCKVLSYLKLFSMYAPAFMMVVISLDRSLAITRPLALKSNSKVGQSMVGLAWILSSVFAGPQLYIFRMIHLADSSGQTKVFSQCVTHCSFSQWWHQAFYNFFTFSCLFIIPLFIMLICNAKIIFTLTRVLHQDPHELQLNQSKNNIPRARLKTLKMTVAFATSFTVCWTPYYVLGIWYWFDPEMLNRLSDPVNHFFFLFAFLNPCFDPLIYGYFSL
Outline: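 We seeded human GnRHR-expressing HEK293 cells for 18 hours, loaded them with calcium dye for an hour at 37 C, added test compounds, and recorded fluorescence intensity kinetically for three minutes.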

[4] = G protein-coupled receptor (GPCR) small molecule agonists, calcium flux assay: HEK293 wild type cell line counter screen (AID 1920065)
Outline: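 Calcium-sensitive dye, loaded 1 h at 37 C into cells cultured 18 h, reports compound-evoked calcium release as fluorescence (Ex/Em 480/540), measured over 3 min. Agonist mode; 15-point titrations, triplicate.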

[5] = p53 small molecule agonists, cell-based qHTS assay with human liver microsomes (AID 1963577)
Outline: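 p53RE-bla reporter cells were pre-incubated 5 h at 37 C, then treated with compounds plus human liver microsomes (0.5 mg/mL final) and NADPH (0.5 mg/mL final) for 16 h at 37 C. Beta-lactamase activity was read by LiveBLAzer fluorescence after 2 h at room temperature.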

[6] = p53 small molecule agonists, cell-based qHTS assay with rat liver microsomes (AID 1963578)
Outline: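 p53RE-bla cells were exposed to compounds together with rat liver microsomes (0.5 mg/mL final) and NADPH (0.5 mg/mL final) for 16 h at 37 C, then read by LiveBLAzer beta-lactamase fluorescence after 2 h at room temperature.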

[7] = p53 small molecule agonists, cell-based qHTS assay with human liver microsomes: qHTS cell viability counter screen (AID 1963579); note: nearly all actives have a fitted effect of over 45% in size
Outline: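 p53RE-bla cells (4,000/well) were pre-incubated 5 h at 37 C, then given compounds in DMSO plus human liver microsomes (0.5 mg/mL final) and NADPH (0.5 mg/mL final) for 16 h at 37 C. Viability was read by CellTiter-Glo luminescence.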

[8] = p53 small molecule agonists, cell-based qHTS assay: qHTS cell viability counter screen (AID 1963581); note: nearly all actives have a fitted effect of over 45% in size
Outline: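 Following 5 h attachment, HCT-116 p53RE-bla cells took up compound for 16 h at 37 C; the reporter was read with B/G FRET substrate (2 h RT), and viability then via CellTiter-Glo ATP luminescence.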

[9] = target: 5-hydroxytryptamine receptor 2A (Homo sapiens) (UniProt P28223); assay: 5-hydroxytryptamine receptor 2A (HTR2A) small molecule antagonists, cell-based qHTS assay (AID 1963586); note: nearly all actives have a fitted effect of over 45% in size
Chain of 5-hydroxytryptamine receptor 2A (Homo sapiens) (P28223 whole entry, looked up): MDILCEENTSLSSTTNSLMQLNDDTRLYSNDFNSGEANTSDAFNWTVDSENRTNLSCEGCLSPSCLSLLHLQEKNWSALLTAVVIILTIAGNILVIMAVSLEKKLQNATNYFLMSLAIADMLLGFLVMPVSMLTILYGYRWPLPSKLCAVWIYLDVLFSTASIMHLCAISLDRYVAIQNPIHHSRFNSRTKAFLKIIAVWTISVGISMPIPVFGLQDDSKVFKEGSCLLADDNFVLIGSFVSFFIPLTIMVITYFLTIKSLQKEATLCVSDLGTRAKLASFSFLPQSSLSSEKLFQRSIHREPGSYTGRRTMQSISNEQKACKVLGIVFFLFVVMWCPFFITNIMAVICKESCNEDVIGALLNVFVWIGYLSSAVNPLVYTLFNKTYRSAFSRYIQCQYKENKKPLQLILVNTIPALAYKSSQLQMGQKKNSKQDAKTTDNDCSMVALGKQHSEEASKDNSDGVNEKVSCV
Outline: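 Antagonist-mode intracellular calcium assay: DOI (4 nM) added after 5 min compound pre-incubation at room temperature to dye-loaded HTR2A-CHO cells. Fluorescence followed for 3 min, sampled every second.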

[10] = target: 5-hydroxytryptamine receptor 2A (Homo sapiens) (UniProt P28223); assay: 5-hydroxytryptamine receptor 2A (HTR2A) small molecule agonists, cell-based qHTS assay (AID 1963587); note: nearly all actives have a fitted effect of over 30% in size
Outline: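 Kinetic calcium-flux fluorescence (2 min, 1 sec intervals) after compound addition in agonist mode. HTR2A-CHO cells were cultured 18 h, then dye-loaded 1 h at 37 C.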

[11] = target: Muscarinic acetylcholine receptor M1 (Homo sapiens) (UniProt P11229); assay: Cholinergic receptor muscarinic 1 (CHRM1) small molecule antagonists, cell-based qHTS assay (AID 1963588); note: nearly all actives have a fitted effect of over 40% in size
Chain of Muscarinic acetylcholine receptor M1 (Homo sapiens) (P11229 whole entry, looked up): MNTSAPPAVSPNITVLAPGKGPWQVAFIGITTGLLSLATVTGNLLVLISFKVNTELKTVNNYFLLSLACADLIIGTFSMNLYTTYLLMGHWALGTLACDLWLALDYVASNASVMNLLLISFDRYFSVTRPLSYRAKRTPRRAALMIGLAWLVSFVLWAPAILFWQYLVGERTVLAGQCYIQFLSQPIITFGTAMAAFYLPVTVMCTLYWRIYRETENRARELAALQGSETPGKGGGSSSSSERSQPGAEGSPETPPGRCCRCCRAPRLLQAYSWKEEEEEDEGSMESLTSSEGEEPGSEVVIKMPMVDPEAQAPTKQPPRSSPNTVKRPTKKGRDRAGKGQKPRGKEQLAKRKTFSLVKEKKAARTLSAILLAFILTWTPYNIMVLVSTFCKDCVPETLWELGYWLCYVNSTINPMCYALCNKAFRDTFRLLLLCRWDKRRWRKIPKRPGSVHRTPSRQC
Outline: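 CHRM1-CHO calcium-flux assay, antagonist mode. Cells were seeded 18 h, dye-loaded 1 h at 37 C and given compound for 5 min at RT, then acetylcholine was added at 50nM. FDSS fluorescence was read 3 min; 15 concentrations, three runs.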

[12] = target: Muscarinic acetylcholine receptor M1 (Homo sapiens) (UniProt P11229); assay: Cholinergic receptor muscarinic 1 (CHRM1) small molecule agonists, cell-based qHTS assay (AID 1963589); note: nearly all actives have a fitted effect of over 35% in size
Outline: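 Measures agonist-induced intracellular calcium rise. Stable human CHRM1 CHO line, 1 h dye load at 37 C, compounds from DMSO, kinetic fluorescence read.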

[13] = cAMP Responsive Elements (CRE) small molecule agonists, cell-based qHTS assay (AID 1963590)
Outline: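 A CRE-responsive beta-lactamase reporter in HEK 293T cells was used. Treatment ran 3 h at 37 C; detection used LiveBLAzer B/G FRET substrate for 2 h at room temperature.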

[14] = cAMP Responsive Elements (CRE) small molecule antagonists, cell-based qHTS assay (AID 1963591; active = well fitted inhibition curve with a large enough effect in the signal ratio in the repeat runs, not every such curve was filed as active; the % refers to the signal ratio)
Outline: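 HEK293T cells carrying a CRE-driven beta-lactamase reporter receive compound and NKH477 (0.25 uM final) for 3 h. Fluorescence from LiveBLAzer B/G FRET substrate is read after 2 h at room temperature.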

[15] = target: Beta-2 adrenergic receptor (Homo sapiens) (UniProt P07550); assay: Adrenergic beta2 receptor (ADRB2) small molecule antagonists, cell-based qHTS assay (AID 1963592); note: series mostly up to about 92 µM; nearly all actives have a fitted effect of over 50% in size
Chain of Beta-2 adrenergic receptor (Homo sapiens) (P07550 whole entry, looked up): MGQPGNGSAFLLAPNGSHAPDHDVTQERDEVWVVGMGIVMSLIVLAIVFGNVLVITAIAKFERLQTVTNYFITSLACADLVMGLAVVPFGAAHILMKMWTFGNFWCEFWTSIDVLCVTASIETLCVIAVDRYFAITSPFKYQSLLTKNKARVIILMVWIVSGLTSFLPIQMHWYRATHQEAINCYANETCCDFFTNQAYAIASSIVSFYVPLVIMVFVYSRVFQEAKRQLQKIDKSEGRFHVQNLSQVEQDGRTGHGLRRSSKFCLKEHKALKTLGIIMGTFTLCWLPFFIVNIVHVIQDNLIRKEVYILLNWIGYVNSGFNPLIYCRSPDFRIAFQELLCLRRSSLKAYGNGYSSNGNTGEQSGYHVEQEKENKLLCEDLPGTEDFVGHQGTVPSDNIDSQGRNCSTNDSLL
Outline: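 Cells (CHO, stable ADRB2 overexpression) incubated 18-20hr at 37C; compounds added from DMSO; agonist mix (1nM isoproterenol, 100uM IBMX, 25uM Ro-20-1724) added; 0.5hr RT; d2-cAMP and anti-cAMP-cryptate added; 1hr RT; 665/615 nm read.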

[16] = target: Beta-2 adrenergic receptor (Homo sapiens) (UniProt P07550); assay: Adrenergic beta2 receptor (ADRB2) small molecule agonists, cell-based qHTS assay (AID 1963593);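 note: CHO cells stably overexpressing human ADRB2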
Outline: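 CHO cells stably over-expressing ADRB2 were plated overnight at 37C, then dosed with compounds plus a stimulation mix containing 100uM IBMX and 25uM Ro-20-1724 for 0.5hr at room temperature. cAMP was measured by HTRF competition, 1hr.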

[17] = target: D(2) dopamine receptor (Homo sapiens) (UniProt P14416); assay: Dopamine D2 receptor (DRD2) small molecule agonists, cell-based qHTS assay (AID 1963594); note: nearly all actives have a fitted effect of over 35% in size; note: potency is the fitted concentration of half-maximal effect
Chain of D(2) dopamine receptor (Homo sapiens) (P14416 whole entry, looked up): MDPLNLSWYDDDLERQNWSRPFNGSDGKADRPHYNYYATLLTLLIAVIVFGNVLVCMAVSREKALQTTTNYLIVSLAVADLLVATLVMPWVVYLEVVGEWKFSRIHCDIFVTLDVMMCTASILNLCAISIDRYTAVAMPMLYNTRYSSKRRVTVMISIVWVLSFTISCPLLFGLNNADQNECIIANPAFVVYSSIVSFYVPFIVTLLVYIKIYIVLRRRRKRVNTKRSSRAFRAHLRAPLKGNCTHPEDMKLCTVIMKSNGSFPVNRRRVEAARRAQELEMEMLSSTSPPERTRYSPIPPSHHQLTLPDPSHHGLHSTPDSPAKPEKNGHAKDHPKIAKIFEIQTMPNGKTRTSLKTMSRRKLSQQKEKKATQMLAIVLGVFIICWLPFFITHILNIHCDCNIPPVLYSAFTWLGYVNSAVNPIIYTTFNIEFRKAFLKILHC
Outline: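 cAMP accumulation in DRD2-HEK293 cells measured by HTRF after 1 h detection; compounds added 10 min before NKH477 (200nM […]) forskolin-analogue stimulation, 30 min at room temperature, with Ro20-1724 present at 0.1 mM final.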

[18] = target: D(2) dopamine receptor (Homo sapiens) (UniProt P14416); assay: Dopamine D2 receptor (DRD2) small molecule antagonists, cell-based qHTS assay (AID 1963595; active = well fitted inhibition curve with a large enough effect in the signal ratio in the repeat runs, with a control signal flat; the % refers to the signal ratio)
Outline: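 Human DRD2 antagonist qHTS measuring cAMP by HTRF. The cells are exposed to compound for 10 min, then to NKH477 (200 nM) and quinpirole (12 nM) for 30 min at RT, with Ro20-1724 (0.1 mM) present throughout.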

[19] = p53 small molecule agonists, cell-based qHTS assay with rat liver microsomes: qHTS cell viability counter screen (AID 1963580); note: nearly all actives have a fitted effect of over 45% in size
Outline: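 Intracellular ATP, by CellTiter-Glo luminescence, defines viability. HCT-116 p53RE-bla cells, 4,000 per well, were compound-treated in the presence of rat liver microsomes and NADPH for 16 h at 37 C.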

[20] = p53 small molecule agonists, cell-based qHTS assay (AID 1963582; active = well fitted activation curve with a large enough effect in the signal ratio in the repeat runs, not every such curve was filed as active; the % refers to the signal ratio)
Outline: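 In this cell-based concentration-response screen, a p53 response element drives beta-lactamase; cells received DMSO-borne compounds after 5 h culture and were incubated a further 16 h before FRET substrate development.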

SMILES: OCCc1ccccc1
- Potency [1]: inactive
- Potency [2]: inactive
- Potency [3]: inactive
- Potency [4]: inactive
- Potency [5]: inactive
- Potency [6]: inactive
- Potency [7]: inactive
- Potency [8]: inactive
- Potency [9]: inactive
- Potency [10]: inactive
- Potency [11]: inactive
- Potency [12]: inactive
- Potency [13]: inactive
- Potency [14]: inactive
- Potency [15]: inactive
- Potency [16]: inactive
- Potency [17]: inactive
- Potency [18]: inactive

SMILES: CC(C)CC(C)CC(O)CC(C)C (stereo not drawn)
- Potency [1]: inactive
- Potency [2]: inactive
- Potency [4]: inactive
- Potency [5]: inactive
- Potency [6]: inactive
- Potency [7]: inactive
- Potency [19]: inactive
- Potency [8]: inactive
- Potency [20]: inactive
- Potency [9]: inactive
- Potency [10]: inactive
- Potency [11]: inactive
- Potency [12]: inactive
- Potency [13]: inactive
- Potency [14]: inactive
- Potency [15]: inactive
- Potency [16]: inactive
- Potency [17]: 1.8 nM (active) and inactive
- Potency [18]: inactive

SMILES: CC(=O)c1nccs1
- Potency [1]: inactive
- Potency [2]: inactive
- Potency [3]: inactive
- Potency [4]: inactive
- Potency [5]: inactive
- Potency [6]: inactive
- Potency [7]: inactive
- Potency [8]: inactive
- Potency [20]: inactive
- Potency [9]: inactive
- Potency [10]: inactive
- Potency [12]: inactive
- Potency [13]: inactive
- Potency [14]: inactive
- Potency [15]: inactive
- Potency [16]: inactive
- Potency [17]: inactive
- Potency [18]: inactive

SMILES: C=C(C)C(=O)OCC(C)C
- Potency [1]: inactive
- Potency [2]: inactive
- Potency [3]: inactive
- Potency [4]: inactive
- Potency [7]: inactive
- Potency [19]: inactive
- Potency [8]: inactive
- Potency [20]: inactive
- Potency [9]: inactive
- Potency [10]: inactive
- Potency [11]: inactive
- Potency [12]: inactive
- Potency [13]: inactive
- Potency [14]: inactive
- Potency [15]: inactive
- Potency [16]: inactive
- Potency [17]: inactive
- Potency [18]: inactive

SMILES: c1ccc2[nH]ccc2c1
- Potency [1]: 8.49 µM (active) and inactive
- Potency [2]: 6.01 µM (active) and inactive
- Potency [3]: inactive
- Potency [4]: inactive
- Potency [5]: inactive
- Potency [6]: inactive
- Potency [19]: inactive
- Potency [8]: inactive
- Potency [20]: inactive
- Potency [9]: inactive
- Potency [10]: inactive
- Potency [11]: inactive
- Potency [12]: inactive
- Potency [13]: inactive
- Potency [14]: inactive
- Potency [15]: inactive
- Potency [16]: inactive
- Potency [17]: inactive
- Potency [18]: inactive

SMILES: CC(C)[C@@H]1CC[C@@H](C)C[C@H]1O
- Potency [1]: inactive
- Potency [2]: inactive
- Potency [3]: inactive
- Potency [4]: inactive
- Potency [7]: inactive
- Potency [19]: inactive
- Potency [8]: inactive
- Potency [9]: inactive
- Potency [10]: inactive
- Potency [11]: inactive
- Potency [12]: inactive
- Potency [13]: inactive
- Potency [14]: inactive
- Potency [15]: inactive
- Potency [17]: inactive
- Potency [18]: inactive
